Source: PubChem
Rows were chosen to be rich in hits. Some 2.4% of all compounds tested hit in one or more screens of this group.
D2 antagonist: HTS Assay for Allosteric Antagonists of the Human D2 Dopamine Receptor: Primary Screen for Antagonists; HEK293 TREx D2 cells, calcium flux, dopamine EC80; D(2) dopamine receptor (Homo sapiens), P14416; 340,000 compounds, 2% hits; inhibition, % at 10 µM; in the data active means inhibition above about 30%; inactive means below that, where a call was filed
Target sequence (P14416 whole entry, looked up): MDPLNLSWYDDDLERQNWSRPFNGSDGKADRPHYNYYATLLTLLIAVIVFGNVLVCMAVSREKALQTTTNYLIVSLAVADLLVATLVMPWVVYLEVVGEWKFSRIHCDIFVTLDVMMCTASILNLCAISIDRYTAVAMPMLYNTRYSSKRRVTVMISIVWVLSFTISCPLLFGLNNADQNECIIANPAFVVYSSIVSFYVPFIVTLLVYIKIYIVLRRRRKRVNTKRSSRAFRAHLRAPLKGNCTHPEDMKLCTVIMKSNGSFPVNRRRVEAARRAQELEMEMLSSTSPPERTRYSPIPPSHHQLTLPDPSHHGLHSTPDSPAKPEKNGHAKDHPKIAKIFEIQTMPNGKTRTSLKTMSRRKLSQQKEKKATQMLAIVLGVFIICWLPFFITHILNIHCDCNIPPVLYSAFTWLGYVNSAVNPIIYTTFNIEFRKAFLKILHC
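Read-out: kinetic calcium fluorescence (1 cycle/s) in inducible HEK293 T-REx D2 cells after an EC80 dopamine addition that followed 180 s compound preincubation. Loss of the dopamine response indicates antagonism.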
D2 ag-1: HTS Assay for Allosteric Agonists of the Human D2 Dopamine Receptor: Primary Screen for Agonists; D(2) dopamine receptor (Homo sapiens), P14416; HEK293 T-REx D2 cells, calcium flux agonist mode; activation, % at 2 µM; 340,000 compounds, 0.53% hits;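 active means activation over 3 SD above normal in the single-dose calcium agonist read, cut at about 30% in these data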
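Calcium-flux readout, 1 cycle/sec over 180 s following compound pin transfer, in inducible HEK293 Trex D2 cells (force-coupled); dopamine controls included. Positive calcium responses during this window marked compounds as potential agonists.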
D2 PAM-1: Beta-Arrestin HTS for Positive Allosteric Modulators of the Human D2 Dopamine Receptor: Potentiators. D(2) dopamine receptor (Homo sapiens), P14416. potentiation, % (no concentration beside the values). AID 624464, 2012. DiscoveRx D2 beta-arrestin cells, luminescence, 90 min; 100% = 57 uM dopamine signal. 360,000 compounds, 0.23% hits; in the data active means potentiation above about 50%; inconclusive means mostly about 30% to 49%
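PathHunter beta-arrestin assay in DiscoveRx D2 cells. Compounds were added with an EC20 of dopamine (50 nM final) for 90 min at 37 deg C. Luminescence was read 1 h after detection reagent, with 57 uM dopamine as the EC100 control.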
D2 PAM-2: HTS Assay for Positive Allosteric Modulators of the Human D2 Dopamine Receptor: Primary Screen for Potentiators; potentiation, % at 10 µM; HEK293 T-REx D2, calcium flux, EC20 dopamine potentiation; AID 485347, 2010; 340,000 compounds, 0.34% hits; D(2) dopamine receptor (Homo sapiens), P14416;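 active means potentiation over 3 SD above the plate norm, cut at about 30% in these data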
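Primary screen. Calcium kinetics in induced HEK293 T-REx D2 cells: compound pre-addition 180 s, EC20 dopamine, 180 s more.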
D2 ag-2: Beta-Arrestin HTS for Positive Allosteric Modulators of the Human D2 Dopamine Receptor: Agonists; AID 624465, 2012; activation, % (no concentration beside the values); DiscoveRx PathHunter D2 beta-arrestin, luminescence, 90 min; 100% = 57 uM dopamine signal; 360,000 compounds, 0.084% hits; D(2) dopamine receptor (Homo sapiens), P14416; in the data active means activation above about 40%; inconclusive means between about 15% and that limit
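Agonist mode: compounds alone added to overnight-plated D2 PathHunter cells for 90 min at 37 C, with 57 uM final dopamine (EC100) defining full response. Beta-arrestin recruitment detected by chemiluminescent reagent, read after 1 h at ambient temperature.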
A number is an active result; – = inactive; ? = inconclusive; · = not tested or not shown.

SMILES	D2 antagonist	D2 ag-1	D2 PAM-1	D2 PAM-2	D2 ag-2
CC1(C)Cc2cccc(C(=O)NC3CCN(Cc4ccccc4)CC3)c2O1	73	–	–	–	–
COCCNC(=O)c1cccc(OC2CCN(Cc3cccc(C(C)=O)c3)CC2)c1	–	–	–	–	–
CCOC(=O)c1ccc(NC(=S)N(CCCN2CCCC2)Cc2cccs2)cc1	–	–	–	–	–
COc1ccc(Nc2nc(C(=O)N3CCc4cc(OC)c(OC)cc4C3)cs2)cc1	–	–	–	–	–
Cc1cc(C)c(NC(=O)CN2C(=O)NC(CCc3ccccc3)C2=O)c(C)c1 (stereo unspecified)	31.7	–	–	–	–
CCn1cnc2c1c(=O)n(Cc1nnc3n1-c1ccccc1SC3)c(=O)n2Cc1ccccc1	–	–	–	34	–
CC(C(=O)Nc1ccc(OCc2ccccc2)cc1)N1CCCC1 (stereo unspecified)	–	–	–	–	–
COc1ccc(OC)c(CNS(=O)(=O)c2c(C(=O)N3CCCCCC3)c(C)n(C)c2C)c1	·	–	·	–	·
COc1ccc(S(=O)(=O)N2CCCCC2)cc1NC(=O)Cc1ccsc1	30	–	–	–	–
Cc1cc(=O)oc2cc(NC(=O)C(C)Oc3ccc(F)cc3)ccc12 (stereo unspecified)	35	–	–	–	–
COc1ccc(CCN2C(=O)CN=C2Nc2ccc(F)cc2)cc1OC	–	–	–	–	–
Clc1ccc(OCCNCCc2ccccc2)cc1	54.3	–	–	–	–
CN(CCNC(=O)c1cn(C)c2ccc(S(=O)(=O)N(C)C)cc2c1=O)CCc1ccccc1	45	–	–	–	–
OC(COc1ccc(Cl)cc1)CN1CCN(c2cccc(Cl)c2)CC1 (stereo unspecified)	73	–	–	–	–
CCOC(=O)CSc1nnc(COc2ccc3ccccc3c2)o1	34	–	–	–	–
CCOc1ccccc1NC(=O)Cn1c(=O)ccc2cc(S(=O)(=O)N3CCCC3)ccc21	·	·	·	–	·
COc1ccc(N(CC(=O)NCCc2ccccc2)S(=O)(=O)c2ccccc2)c(OC)c1	·	–	·	–	·
CNC(=O)c1sccc1-n1cccc1	–	–	–	–	–
O=C1C(Nc2cccc(O)c2)=C(N2CCCCC2)C(=O)c2ccccc21	–	–	64.9	–	–
CC(=O)N(CCC1(C(C)C)CCOC(C)(C)C1)Cc1ccco1 (stereo unspecified)	38	–	–	–	–
O=C(CSc1nccc(=O)[nH]1)Nc1ccc(S(=O)(=O)N2CCOCC2)cc1	31	–	–	–	–
COc1ccc(NC(=O)C(C)n2c(C)c3cnn(-c4ccccc4)c(=O)c3c2C)cc1Cl (stereo unspecified)	·	–	·	–	·
CCOc1ccc(/C(O)=C2\C(=O)C(=O)N(CCN(C)C)C2c2cccc(OC)c2OC)cc1Cl (stereo unspecified)	–	–	–	–	–
CCOC(=O)C1CCCN(Cc2ccc(OCc3ccccc3)cc2)C1 (stereo unspecified)	86	–	–	–	–
CCCc1nnc(NC(=O)COc2ccc3c(c2)OCO3)s1	–	–	–	–	–
SMILES	D2 antagonist	D2 ag-1	D2 PAM-1	D2 PAM-2	D2 ag-2
CC1=CC(C)(C)Nc2ccc(OC(=O)CN3C(=O)c4ccccc4C3=O)cc21	–	–	113.2	–	–
NC(N)=NCCCC(NC(=O)c1ccccc1)C(=O)Nc1ccc([N+](=O)[O-])cc1 (stereo unspecified)	75	–	–	–	–
CCc1cc2c(NC(Cc3c[nH]c4ccccc34)C(=O)O)nc(C)nc2s1 (stereo unspecified)	34	–	–	–	–
Cc1nc(-n2nc(C)c(CCC(C)C)c2C)sc1C(=O)Nc1ccc(Cl)cc1	·	–	·	–	·
C=CCSc1nnc2c(n1)OC(c1cccnc1)N(C(C)=O)c1ccccc1-2 (stereo unspecified)	–	–	–	–	–
Cn1c(=O)oc2cc(NC(=O)CCl)ccc21	31.9	–	–	–	–
CCCCC(CC)Cn1c(Oc2ccccc2)nc2c1c(=O)n(C)c(=O)n2C (stereo unspecified)	·	–	·	–	·
